Laboratory results: PubChem BioAssay
Activity calls are given as the source filed them.

Assay: S. cerevisiae RM11-1a growth modifiers, primary screen, strain RM11-1a, OD600, basal, 24 h (AID 1177);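 also: cultures grown under basal conditions with no added stressor; test concentration not given here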
Details: OD600, 24 h, higher = more signal, called active from +8 up or from −8 down

z-score, inactive:
O=C1O[C@@H](c2ccccc2)[C@@H](c2ccccc2)N2[C@@H](c3ccc(OCCO)cc3)[C@]3(C(=O)Nc4ccc(C#CC5=CCCCC5)cc43)[C@@H](C(=O)Nc3nc4ccccc4s3)[C@H]12 2.53, CCCCN1CC=CC23O[C@@H]4/C=C\CCCOC(=O)C4[C@H]2C(=O)N(CCCCCCO)[C@@H]3C1=O (stereo partly specified) -0.874, COC(=O)[C@@]1(Cc2ccc(F)cc2)[C@H]2c3cc(C(=O)N(C)C)n(CCF)c3C[C@H]2CN1C(=O)c1ccccc1 -0.5, CCc1cccc(NC(=O)O[C@H]2[C@H](OC(=O)Nc3ccccc3-c3ccccc3)[C@H](OC(=O)Nc3ccccc3-c3ccccc3)[C@@H](OC)O[C@@H]2CO)c1 2.19, C=C(COC)C(=O)CC[C@H](OC(C)=O)c1ccccc1OCCO -0.0727, COC(=O)C(CC#Cc1ccc2c(c1)[C@]1(C(=O)N2)[C@H](c2ccc(OCCO)cc2)N2[C@H](c3ccccc3)[C@H](c3ccccc3)OC(=O)[C@H]2[C@@H]1C(N)=O)C(=O)OC 2.32, COc1ccc([Si](C)(C)[C@H]2[C@H](CC(=O)N(CCO)Cc3ccccc3)O[C@@]3(C(=O)N(Cc4cccc(N5CCCCC5=O)c4)c4ccccc43)[C@@H]2C)cc1 1.45, COCCCNC(=O)[C@@]1(Cc2ccccc2I)c2ccccc2C(=O)N(Cc2ccccc2C(F)(F)F)[C@H]1c1ccc(CO)cc1 1.38, CC[C@@H](O[Si](C#C[Si](C(C)C)(C(C)C)C(C)C)(C(C)C)C(C)C)c1cn([C@H](C)c2ccccc2)nn1 0.887, COCCOC(=O)N1C(=O)[C@@]2(c3cc(C#CCC(C(=O)OC)C(=O)OC)ccc31)[C@H](C(=O)N1CCc3cc(OC)c(OC)cc3C1)[C@H]1C(=O)O[C@H](c3ccccc3)[C@H](c3ccccc3)N1[C@@H]2c1ccccc1OCCO 1.3, CCCNC(=O)[C@@]1(Sc2ccc(C)cc2)CC(=O)N(Cc2cc(C(F)(F)F)cc(C(F)(F)F)c2)[C@@H]1c1ccc(CO)cc1 -0.977, Cc1ccc(S[C@]2(C(=O)NCc3ccccc3)CC(=O)N(Cc3ccccc3Cl)[C@@H]2c2ccc(CO)cc2)cc1 0.884, CC1(C)OB(/C=C\CC(OC(=O)c2ccncc2)c2ccccc2)OC1(C)C (stereo unspecified) -0.786, COc1cc(Cc2cc3c(c(-c4ccccc4)n2)[Si](C(C)C)(C(C)C)OC3)cc(OC)c1OC -0.776, C=CCOC(=O)[C@H]1[C@@H]2C(=O)O[C@@H](c3ccccc3)[C@@H](c3ccccc3)N2[C@@H](c2ccc(OCCOC(=O)[C@@H]3C[C@@H]4C(=O)N[C@@H](Cc5ccccc5)C(=O)N4[C@@H]3c3ccc(O)cc3)cc2)[C@]12C(=O)Nc1ccc(I)cc12 2.92, CC1C2C(CCCO)=CC(C3C(=O)N(C(N)=O)C(=O)C23)N1Cc1cccc(OC(F)(F)F)c1 (stereo unspecified) -0.369, COC(=O)[C@@]1(Cc2ccccc2)[C@H]2c3cc(C(=O)N(C)C)n(Cc4nc5ccccc5[nH]4)c3C[C@H]2CN1C(=O)c1ccccc1 -0.706, CO[C@H]1O[C@H](CO)[C@@H](OC(=O)Nc2cccc(F)c2)[C@H](OC(=O)Nc2ccc3c(c2)OCO3)[C@@H]1OC(=O)Nc1ccc2c(c1)OCO2 1.82, O=C1C2C=CC(C(O)c3ccccn3)N(Nc3ccc([N+](=O)[O-])cc3)C2C(=O)N1c1ccccc1 (stereo unspecified) -0.841, CC(C)N1C(=O)[C@@]2(Cc3ccccc31)c1ccccc1C(=O)N(Cc1ccccc1C(F)(F)F)[C@H]2c1ccc(CO)cc1 -0.107, CN1C2C=C(c3ccc(CO)cc3)C(C3C(=O)N(C(N)=O)C(=O)C32)C1C1CC1 (stereo unspecified) 0.718, CC(C)C[C@@H]1NC(=O)[C@@H]2C[C@H](C(=O)NCCCCCNC(=O)CS)[C@H](c3ccc(O)cc3)N2C1=O -1.38, CN(C)CCCCNC(=O)[C@H]1C[C@H]2C(=O)N[C@@H](CCCCN(C)C)C(=O)N2[C@H]1c1ccc(O)cc1 -1.52, CCOC(=O)C[C@H]1[C@H](OC(=O)c2ccccc2-c2ccccc2)[C@@H](NC(=O)CC(C)C)c2cc(OCCCO)ccc2N1C(=O)c1ccccc1 -0.71, CCCCCCc1nc(-c2ccc(OC)nc2)c(C)c2c1[Si](C(C)C)(C(C)C)OC2 -0.745, COCCCNC(=O)[C@]1(Cc2ccccc2CN=[N+]=[N-])N=C(c2ccc(OCCCO)cc2)O[C@@H]1c1ccccc1N=[N+]=[N-] 0.995
